For 24 compounds, Potency and activity change, positive = activation results are on record in PubChem BioAssay (Tox21).

Values without a mark were called inactive. Inconclusive results are not listed. Calls of active or inactive are those of the source. Unless noted, the call rests on the fitted dose curve; in most records, active means well fitted curve in the direction sought with a large enough effect in the repeat runs; inconclusive means weak or mixed curves; inactive means no such curve, though single readings can be large; an effect the other way counts as inactive or inconclusive.

Assay [1] in a line: qHTS assay to identify small molecule agonists of the hypoxia (HIF-1) signaling pathway (AID 1224846; active means well fitted activation curve with a large enough effect in the signal ratio in the repeat runs, not every such curve was filed as active; the % refers to the signal ratio; further: potency means the concentration at half of the fitted maximal effect). In short, it runs like this:
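HRE-bla ME-180 beta-lactamase reporter cells in medium with 0.5% dialyzed FBS, pre-incubated 5 h then exposed to compounds 17 h at 37C, 5% CO2; reporter induction read with CCF4-AM FRET substrate.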
In general terms: In qHTS, concentration-response curves come from the screen itself.

Assay [2] in a line: qHTS assay to identify small molecule antagonists of the estrogen related receptor (ERR) signaling pathway from Tox21 library (AID 1224848). Further: nearly all actives have a fitted effect of over 50% in size. Further: potency means the concentration at half of the fitted maximal effect. In short, it runs like this: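 ERR reporter cell line (from NTP) seeded 2,000 cells/well, rested 6 h at 37 C/5% CO2, then pin-dosed with compounds in DMSO. After 18 h at 37 C, ONE-Glo added; luminescence read after 30 min at room temperature.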

A short description of assay [3]: qHTS assay to identify small molecule agonists of the estrogen related receptor (ERR) signaling pathway from Tox21 library (AID 1224849; calls by dose curve; further: nearly all actives have a fitted effect of over 15% in size). The following applies: ERR reporter cell line, ONE-Glo luciferase, 18 h; at 92.4 µM (top of the series) unless noted. In short, it runs like this: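 ERR reporter cells (NTP line) pre-incubated 6 hours at 37 C, then exposed to compounds for 18 hours at 37 C. ONE-Glo luciferase luminescence was read after 30 minutes at room temperature.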

Assay [4] can be described thus: qHTS RealTime-Glo MT Cell Viability Assay in HEK293 cells - 32 hour (AID 1224868). Further: nearly all actives have a fitted effect of over 50% in size. Further: potency means the concentration at half of the fitted maximal effect. In short, it runs like this: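 Viability tracked continuously by luminescence as live cells reduce a prosubstrate for NanoLuc; HEK293 cells preincubated 5 h, compound-treated at 37 C, and read at 0, 8, 16, 24, 32 and 40 h.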
The nature of assay [5]: A CellTox Green Cytotoxicity Assay to monitor cytotoxicity in HEK293 cells - 0 hour (AID 1224869). Further: nearly all actives have a fitted effect of over 50% in size. Further: potency means the concentration at half of the fitted maximal effect. The method, boiled down:
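HEK293 cells, 600/well, were preincubated 5 hours and then exposed to compounds at 37 C for up to 40 hours. A cell-impermeant cyanine dye staining dead-cell DNA was read by fluorescence at 0, 8, 16, 24, 32 and 40 h time points.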

Assay [6] is described as follows: qHTS RealTime-Glo MT Cell Viability Assay in HepG2 cells - 40 hour (AID 1224870). Further: nearly all actives have a fitted effect of over 50% in size. Further: potency means the concentration at half of the fitted maximal effect. In short, it runs like this: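 HepG2 cells (600/well) mixed with RealTime-Glo MT reagent, settled 5 h at 37 C/5% CO2 before compound addition. Nonlytic NanoLuc luminescence from viable-cell prosubstrate reduction read repeatedly during 40 h treatment at 37 C.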
A short description of assay [7]: qHTS assay to identify small molecule agonists of H2AX - cell viability counter screen (AID 1224847; calls by dose curve; further: nearly all actives have a fitted effect of over 30% in size; further: potency means the concentration at half of the fitted maximal effect). The method, boiled down: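 Cytotoxicity counter screen in wild-type CHO-K1 cells: a 3 hr compound treatment at 37C across 15 concentrations, followed by CellTiter-Glo luminescence to gauge viable cells.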
Assay [8] in a line: qHTS RealTime-Glo MT Cell Viability Assay in HepG2 cells - 24 hour (AID 1224867). Further: nearly all actives have a fitted effect of over 50% in size. Further: potency means the concentration at half of the fitted maximal effect. The method, boiled down: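 Viability was tracked continuously by NanoLuc luminescence from prosubstrate reduced by living HepG2 cells, at successive time points over 40 h of compound exposure. Cells with reagent were preincubated 5 h at 37 °C before compound addition.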
On the % scale 0 is the no-effect control and ±100 the full control effect.

For the compound `CCOC(=O)c1nc(C(Cl)(Cl)Cl)n(-c2ccc(Cl)cc2Cl)n1`, the Potency entry in assay [1], in assay [4] and in assay [5] was “inactive” each time. Besides, the Potency in assay [2] is 61.1 µM (active). Besides, in assay [3], the activity change, positive = activation is -43.4%.
As to `O=C1c2c(O)ccc(Nc3ccc(CCO)cc3)c2C(=O)c2c([N+](=O)[O-])ccc(O)c21`, the Potency entry in assay [4], in assay [5] and in assay [6] was “inactive” throughout.
Take `Oc1ccc(C2(c3ccc(O)cc3)CC3CC2C2CCCC32)cc1` (stereo unspecified): the Potency is 86.2 µM (active) in assay [7], 58.7 µM (active) in assay [2] and 41.9 µM (active) in assay [4]. The activity change, positive = activation in assay [3] is -75.2%. The Potency result in assay [8], in assay [5] and in assay [6] was “inactive” throughout.
Consider `Nc1ccccc1O`, for which the Potency entry in assay [7], in assay [8] and in assay [5] was “inactive” each time. In addition, in assay [3], the activity change, positive = activation was -27.3%.
For `Cc1onc(-c2c(Cl)cccc2Cl)c1C(=O)N[C@@H]1C(=O)N2[C@@H]1SC(C)(C)[C@@H]2C(=O)O`, the Potency result in assay [7], in assay [2], in assay [8], in assay [4], in assay [5] and in assay [6] was “inactive” in each case.
In the case of `O=C(c1ccc(F)cc1)C1CCN(CCn2c(=O)[nH]c3ccccc3c2=O)CC1`, the activity change, positive = activation in assay [3] was -25.2% [at 42.5 µM]. Also, the Potency entry in assay [8], in assay [5] and in assay [6] was “inactive” in each case. Also, the Potency in assay [4] is 9.52 µM (active).
`Cc1oc(-c2ccccc2)nc1CCC(=O)c1ccc(CC2SC(=O)NC2=O)cc1` (stereo unspecified): the Potency entry in assay [7], in assay [4], in assay [5] and in assay [6] was “inactive” in each case. The activity change, positive = activation in assay [3] is -19.2% [at 42.5 µM].
In the case of `CCCCCCCC[P+](CCCCCCCC)(CCCCCCCC)CCCCCCCC`, the Potency was 0.108 µM (active) in assay [2], 13.7 µM (active) in assay [8], 0.434 µM (active) in assay [4] and 10.9 µM (active) in assay [6]. For the same compound, in assay [3], the activity change, positive = activation was -78.2%. Moreover, the Potency result in assay [5] was “inactive”.
As to `O=c1c(-c2ccccc2)c1-c1ccccc1`, the values for the Potency in assay [2] and in assay [4] were 8.41 µM (active) and 13.4 µM (active), respectively. For the same compound, the Potency entry in assay [5] was “inactive”.
With `CCc1cc(Cc2cc(CC)cc(C(C)(C)C)c2O)c(O)c(C(C)(C)C)c1`, the Potency in assay [7] was 31.8 µM (active); in assay [2] it was 30.6 µM (active); in assay [4] it was 19.5 µM (active); in assay [6], 54.9 µM (active). The activity change, positive = activation in assay [3] was -75.4%. Besides, the Potency entry in assay [5] is “inactive”.
On to `CN1CCC(Nc2ncc3ncnc(Nc4ccc(F)c(Cl)c4)c3n2)CC1`, for which the Potency in assay [1] was 8.49 µM (active); in assay [4] it was 10.7 µM (active). Also, in assay [3], the activity change, positive = activation was -30.3% [at 42.5 µM]. In addition, in assay [5], the Potency entry was “inactive”.
With `CCCCCOC(=O)CCCC`, the Potency result in assay [1], in assay [4], in assay [5] and in assay [6] was “inactive” throughout.
Take `CCOc1ccc2nc3cc(N)ccc3c(N)c2c1`: the Potency result in assay [7] and in assay [5] was “inactive” in each case. In addition, the Potency is 10.7 µM (active) in assay [8], 15.1 µM (active) in assay [4] and 8.49 µM (active) in assay [6].
On to `Cc1[nH]nc2c1N=C(c1ccccc1Cl)c1cc([N+](=O)[O-])ccc1N2`, for which the Potency in assay [7] is 80 µM (active). In addition, the Potency entry in assay [8] and in assay [5] was “inactive” in each case.
Turning to `NNc1nc(-c2ccc(N)cc2)cs1`, in assay [2], the Potency is 61.1 µM (active). Moreover, the activity change, positive = activation in assay [3] is -40.8%. Moreover, the Potency result in assay [8], in assay [5] and in assay [6] was “inactive” in each case.
In the case of `CC(=O)S[C@@H]1CC2=CC(=O)CC[C@]2(C)[C@H]2CC[C@@]3(C)[C@@H](CC[C@@]34CCC(=O)O4)[C@H]12`, the Potency entry in assay [1], in assay [5] and in assay [6] was “inactive” each time.
With `CSc1ccc2c(c1)C(N1CCN(C)CC1)Cc1ccccc1S2` (stereo unspecified), the Potency in assay [8] is 23.9 µM (active). The Potency result in assay [5] is “inactive”.
For the compound `O=C(N/N=C/c1ccccc1O)c1ccncc1`, the Potency entry in assay [7], in assay [8], in assay [5] and in assay [6] was “inactive” throughout. For the same compound, the Potency in assay [2] is 11.9 µM (active).
As for `CC/C(=C(\c1ccc(O)cc1)c1ccc(OCCN(C)C)cc1)c1ccccc1`, the Potency in assay [7] is 90 µM (active); in assay [2], 48.7 µM (active); in assay [8] it was 61.8 µM (active); in assay [4], 19.5 µM (active). Further, the Potency entry in assay [5] is “inactive”.
As to `O=c1cc(-c2ccc(O)cc2)oc2cc(O)cc(O)c12`, the Potency entry in assay [5] and in assay [6] was “inactive” throughout.
Consider `O=C(Nc1ccc(Oc2ccc(Cl)cc2)c(Cl)c1)c1cc(I)cc(I)c1O`, for which the activity change, positive = activation in assay [3] is -35.9% [at 42.5 µM]. In addition, the Potency entry in assay [8], in assay [4], in assay [5] and in assay [6] was “inactive” each time.
With `CCCC(=O)OC[C@@H](OC(=O)CCC)[C@@H](OC(=O)CCC)[C@H](Cn1c2nc(=O)[nH]c(=O)c-2nc2cc(C)c(C)cc21)OC(=O)CCC`, the results for the Potency in assay [2] and in assay [5] were 29.8 µM (active) and 19 µM (active), respectively. Also, the activity change, positive = activation in assay [3] was -44.5% [at 42.5 µM]. Also, the Potency entry in assay [6] was “inactive”.
For `O=C1Cc2cc(CCN3CCN(c4nsc5ccccc45)CC3)c(Cl)cc2N1`, in that order: 26.6 µM (active), “inactive”, -35.7% [at 42.5 µM] and “inactive”.
With `CCCCCOc1ccccc1/C(=C\SC)n1ccnc1`, in assay [2], the Potency is 21.1 µM (active). In addition, the activity change, positive = activation in assay [3] is -47.2% [at 42.5 µM]. Moreover, the Potency entry in assay [8], in assay [5] and in assay [6] was “inactive” each time.
